# Results from ChEMBL document CHEMBL4513216, “Probing the Open Global Health Chemical Diversity Library for Multistage-Active Starting Points for Next-Generation Antimalarials” (ACS Infect Dis, 2020).
# Among all 65,000 compounds or so, about 2,100 (3.2%) showed an effect of 50% or more. The median lay at about -52%. This excerpt belongs to a sample that is enriched for strong results.
# Test system: Plasmodium falciparum
# Assay: Screen against P. falciparum Asexual Blood Stage (ABS), at 5uM
# Format: functional, Dd2
# Conditions: tested at 5 uM
row,SMILES,INHIBITION [%]
1,O=C(N1CCCC1)N1CCC[C@]2(C[C@@H](Oc3ncccc3F)CO2)C1,-39
2,CC(C)c1cc(NC(=O)c2ccncc2)[nH]n1,-134
3,O=C(c1cccnc1N1CCCCC1)N1CCCC(n2ccnc2)C1 (centres undefined),29.5
4,CN1CCO[C@@H]2CN(S(=O)(=O)c3ccccc3F)CC[C@@H]2C1,50.3
5,O=C1N(Cc2ccccc2F)CCCC12CCN(C1CCSCC1)C2 (centres undefined),34.2
6,O=C(C1CCOCC1)N1CCO[C@H]2[C@H](Oc3ccccn3)CC[C@@H]21,-53.1
7,CSCc1ccc(CNC2CCCN(c3ccc(C)nn3)C2)o1 (centres undefined),-38.5
8,CC(=O)NCCC(=O)NCC1(c2c(F)cccc2F)CCCC1,-77.3
9,COc1ccc(CN2CCOC(CCc3ccnc(N)c3)C2)cc1 (centres undefined),38.1
10,CCc1c(-c2ccccc2)nc2c(c(C)c(C)n2CCN(C)C)c1N,67.6
11,CN(C)c1ccc(C(=O)N2CCC(c3cc4ncccc4[nH]3)CC2)cc1,55.6
12,c1nn(C2CCCCC2)cc1-c1cncn1CCCN1CCCCC1,62.1
13,COc1cc(CCC(=O)NCC2CCCN2C)ccc1OCC(F)(F)F (centres undefined),43.4
14,CC(CNC(=O)c1cnc[nH]1)Oc1ccccc1Br (centres undefined),-61.4
15,CC(C)CCN1C2(CCN(Cc3nccs3)C2)c2ccccc2S1(=O)=O (centres undefined),-17.8
16,Cn1cc(CNC2CCCOc3c(Cl)cccc32)cn1 (centres undefined),20.3
17,O[C@H]1CCN(CC2CC2)[C@H]1Cc1ccncc1,-6.99
18,Cc1nc(N2CCOCC2)nc2c1CCN(C(=O)N1CCCC1)CC2,-112
19,COc1ccc(C(C)NCc2ccc(OC)c(OC)c2OC)cc1F (centres undefined),36
20,O=C(CN1CCOCC1)N(c1ccccc1)c1ccccc1,-110
21,Cn1cc(CN2CCCCC2c2ccc(-c3cccc(Cl)c3)nc2)cn1 (centres undefined),55.3
22,CCN1CCO[C@@H]2CN(C(=O)c3ccc4[nH]ccc4c3)CC[C@@H]2C1,-49.2
23,Cc1cccc(CN2CCCC3(CCC(=O)N3CCN(C)C)CC2)n1 (centres undefined),45.5
24,CO[C@@H]1CCN(Cc2cccs2)[C@H]1Cc1ccncc1,-27.7
25,Cc1ccc(N2CC[C@H](OCC3CC3)[C@@H]2Cc2cccnc2)nn1,-79.3
26,Cc1noc(C)c1CN(C)CCC(=O)N1CCc2sccc2C1,-54.3
27,CN1CCCCC1c1ncc2c(n1)CCN(Cc1ccc(Cl)c(F)c1)C2 (centres undefined),65.6

row,SMILES,INHIBITION [%]
1,CCCC(=O)N1CCCN(C(=O)c2oc(C)nc2C)CC1,-111
2,OC1(CN2CCCC2)CCCN(Cc2ccc(F)cc2Cl)C1 (centres undefined),58.3
3,CC(Cn1ccnc1)NC(=O)NCCc1cccnc1 (centres undefined),30.9
4,CCS(=O)(=O)N1CCc2ccc(NC(=O)Nc3cccc(F)c3)cc21,-51.9
5,O=C(CCc1ccc(-n2cnnn2)cc1)Nc1ccncc1,-12.1
6,CC(NC(=O)CSCC(N)=O)c1ccc(Oc2ccccc2)cc1 (centres undefined),-25.1
7,CC(C)N1CCC2(CC1)CC(CC(N)=O)c1ccc(F)cc12 (centres undefined),-12.3
8,O=C(N1CCc2ccccc2CC1)C1(O)Cc2ccccc2C1,58.7
9,CCCNC(=O)c1cc(-c2cnc(N3CCCC3)nc2)cn1C,-151
10,CSC1=Nc2c(cnn2-c2ccc(C)cc2)C2=NCCCN12,53.5
11,c1ccc(N2CCC(NCc3cccc4cn[nH]c34)C2)cc1 (centres undefined),-37.2
12,N#CCCN(C(=O)CN1CCCC1c1ccsc1)c1ccccc1F (centres undefined),69.7
13,O=C(NCc1ccnc(OCC(F)(F)F)c1)NCC1CCOC1 (centres undefined),-16
14,CN(CC(=O)NCc1cccnc1N1CCCCC1)C(=O)c1cccs1,-48.6
15,Cc1ncc(CN2CCOCC2)c2cc(C(=O)c3ccc(Br)cc3)oc12,-2.54
16,COc1ccc(-n2ncc3c2NC(=O)CSC3CC(C)C)cc1 (centres undefined),-124
17,CCc1ccc2nc(C)cc(C(=O)NC[C@@H]3CCNC[C@H]3O)c2c1,-49.3
18,Nc1nccnc1CC1CCCN(Cc2ccnc3ccccc23)C1 (centres undefined),-53.7
19,Fc1ccccc1CNc1ccnc(C2CCNCC2)c1,66.5
20,Cc1ncsc1CN1C[C@H](C(=O)NC2CCCC2)[C@@H]2CCO[C@@H]2C1,1.73
21,CN(C)C1CC2(CCN(C(=O)NC3CC3)CC2)c2ccccc21 (centres undefined),-42.2
22,COc1ccc(C(=O)NCC(c2cccn2C)N2CCN(C)CC2)cc1 (centres undefined),-35
23,COCc1cccc(CNCc2c(C(C)C)nn(C)c2N(C)C)c1,36.5
24,C=C(C)CNC1CCCN(Cc2noc(C3CC3)n2)C1 (centres undefined),32.4
25,CN(C)c1cc(CNC(=O)c2cc(Cl)ccn2)ccn1,-158
26,O=C([C@@H]1C[C@@H]2CCN(CCc3ccccc3)C[C@H]2O1)N1CCCC1,-35
27,Cc1cc(CN2CCc3c(CNc4ncccn4)cncc3C2)oc1C,0.619
